Source: PubChem BioAssay
Cruzain inh noDet = qHTS Assay for Promiscuous and Specific Inhibitors of Cruzain (without detergent); Cruzipain (Trypanosoma cruzi), P25779; 200,000 compounds, 2.3% hits; Potency, µM, without a hit: max response, negative = inhibition, hits mostly inhibitors; purified cruzain, Z-FR-AMC fluorescence, no detergent; AID 1476, 2009;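 further: plate controls were enzyme without inhibitor for no effect and buffer without enzyme for full effect; nearly all actives have a fitted effect of over 40% in size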
Target sequence (P25779 123-467 limits assumed): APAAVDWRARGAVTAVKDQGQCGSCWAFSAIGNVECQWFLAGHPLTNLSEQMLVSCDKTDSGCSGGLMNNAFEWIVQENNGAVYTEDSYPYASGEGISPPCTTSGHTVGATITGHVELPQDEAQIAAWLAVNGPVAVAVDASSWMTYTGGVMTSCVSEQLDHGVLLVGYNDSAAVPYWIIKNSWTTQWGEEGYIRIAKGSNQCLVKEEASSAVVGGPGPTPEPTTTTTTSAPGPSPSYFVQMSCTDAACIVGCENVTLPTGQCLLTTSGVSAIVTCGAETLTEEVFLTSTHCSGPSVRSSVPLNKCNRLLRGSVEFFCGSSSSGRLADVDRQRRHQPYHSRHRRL
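Detergent-free condition (0.00005% Triton X-100) in acetate buffer pH 5.5 with DTT. 1.5 nM enzyme and compound were pre-mixed 15 min, then 2 uM Z-FR-AMC substrate added; reaction progress from fluorescence change between first and third reads (60 s).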
NS1 function inh = qHTS Assay for Inhibitors of Influenza NS1 Protein Function; Potency, µM (doses to about 46.1 µM), for the others: at the top dose activity, positive = more growth; AID 2326, 2010; 270,000 compounds, 0.4% hits; calls by dose curve; further: actives are rising curves; nearly all actives have a fitted effect of over 50% in size
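Compounds were scored for reversing the slow growth caused by influenza A NS1 in S. cerevisiae, measured by optical density at 600 nm. Assay medium contained 2% galactose at pH 6.0; NS1-free yeast of the same strain were the positive control.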
Cruzain Triton = qHTS Assay for Promiscuous and Specific Inhibitors of Cruzain (with detergent) | Potency, µM, without a hit: max response, negative = inhibition, actives largely listed as inhibitors | purified cruzain, Z-FR-AMC fluorescence, 0.01% Triton | 200,000 compounds, 0.43% hits | Cruzipain (Trypanosoma cruzi), P25779 | AID 1478, 2009;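 further: plate controls were neutral wells for no effect and buffer without enzyme for full effect; nearly all actives have a fitted effect of over 40% in size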
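Read-out: AMC fluorescence (360 nm excitation, 450 nm emission), four reads over 2 min, first-to-third difference used. Conditions: cruzain 1.5 nM, Z-FR-AMC 2 uM, pH 5.5 acetate, 5 mM DTT, 0.01% Triton X-100.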
* = called active by the depositor; ? = inconclusive; nt = not tested or not shown. Many of the other results were omitted from the sample, so hits are more common in it than they were. Unless noted, the call rests on the fitted dose curve; in most records, active means well fitted curve in the direction sought with a large enough effect; inconclusive means small, poorly fitted or top-dose-only effect, or another doubt; inactive means no such curve, though single readings can be large; an effect the other way counts as inactive or inconclusive. Potency means the concentration at half of the fitted maximal effect.

SMILES | Cruzain inh noDet | NS1 function inh | Cruzain Triton
COc1ccc(OC)c(NC(=O)c2cc3c(s2)-c2ccccc2SC3)c1 | ? | nt | -4%
COc1cc2c(cc1NC(=O)COC(=O)/C=C/c1ccc([N+](=O)[O-])cc1)oc1ccccc12 | nt | 4% | nt
O=S(=O)(Nc1cccc(-c2cn3cccnc3n2)c1)c1ccccc1 | ? | 12% | -21%
CCN(CC)C(=O)c1ccc(COc2ccc(Cl)c(C)c2)o1 | nt | -49% | nt
CCc1ccc(NC(=O)/C(C#N)=C/c2cn(CC(=O)O)c3ccccc23)cc1 | nt | 0% | nt
COC(=O)c1ccc(C(NC(=O)c2ccccc2)[C@]2(C)C[C@H]2C2CCCCC2)cc1 (some centres not stated) | -15% | nt | 1%
COc1ccc(CNc2ccnc(-c3ccc(N(C)C)cc3)n2)c(OC)c1 | -1% | nt | -2%
O=C(Cn1c(=O)n(-c2ccccc2)c(=O)c2ccc(C(=O)NCc3ccc4c(c3)OCO4)cc21)Nc1ccc(F)c(Cl)c1 | -13% | nt | -2%
O=C(COC(=O)/C=C/c1ccccc1[N+](=O)[O-])Nc1ccc(OCc2ccccc2)cc1 | 25µM* | 14% | 3%
O=C(Nc1ncc(Cc2cc(Cl)ccc2Cl)s1)c1ccc([N+](=O)[O-])cc1 | 13µM* | ? | 4%
COc1cc(OC)c(NC(=O)Cn2c(=O)cc(C(F)(F)F)c3c(C)nn(C)c32)cc1Cl | -2% | nt | -2%
O=C(c1cccc(F)c1)N1CCC[C@@]2(CCN(Cc3nccs3)C2)C1 | -1% | nt | 5%
CCOc1ccc(NC(=O)c2oc3ccccc3c2NC(=O)C(C)Oc2ccccc2)cc1 (configuration not stated) | 32µM* | nt | -5%
O=C(COc1ccc2ccccc2c1)NCCNC(=O)COc1ccc2ccccc2c1 | 25µM* | 7% | 7%
Nc1c(-c2n[nH]c(=S)n2-c2ccc(Cl)cc2Cl)cnn1-c1ccccc1 | nt | 0% | nt
CC(=O)c1ccccc1[N+](=O)[O-] | -3% | nt | 1%
O=C(Nc1cccc(-c2cn3ccccc3n2)c1)c1cc2ccccc2oc1=O | ? | 12% | 3.5µM*
Cc1ccccc1C(=O)NCC(=O)Nc1ccc(C)c(S(=O)(=O)N2CCCCCC2)c1 | nt | -6% | nt
CCOC(=O)C1=C(c2ccccc2)NC(=S)NC1c1cc([N+](=O)[O-])ccc1OC (configuration not stated) | 25µM* | 7% | 0%
CCOc1ccc2[nH]c(=O)c(CN(Cc3ccco3)C(CC)c3nnnn3Cc3ccccc3)cc2c1 (configuration not stated) | 11% | -1% | -11%
C[C@@H](Oc1ccc(Oc2cnc3ccc(Cl)cc3n2)cc1)C(=O)O | 6% | -31% | -5%
COc1cc2c(C=O)c3c4c(cc(OC)c(OC)c4c2cc1OC)CCN3C | ? | nt | -3%
O=C(CSc1nnc(-c2c[nH]c3ccccc23)o1)N1CCCCC1 | 0% | -16% | -2%
CCOC(=O)C1=C(c2ccccc2)NC(=S)NC1c1cccc([N+](=O)[O-])c1 (configuration not stated) | 3% | 17% | -6%
CCOC(=O)c1ccccc1NC(=O)CCOc1ccccc1 | 6% | nt | -8%
SMILES | Cruzain inh noDet | NS1 function inh | Cruzain Triton
CC(=O)N1CCc2cc(Br)cc(S(=O)(=O)CCC(=O)N3CCN(c4ccc(F)cc4)CC3)c21 | ? | nt | 0%
O=C1CC(N2C(=O)/C(=C/C=C/c3ccccc3)SC2=S)C(=O)N1c1ccccc1 (configuration not stated) | 16µM* | 28% | -6%
O=C(Oc1oc(-c2ccco2)nc1C=Nc1ccccc1)c1ccco1 | 16µM* | -3% | 14µM*
CCc1ccc(CNC(=O)Cc2c(C(=O)O)c(C)cn2C)cc1 | -9% | nt | 2%
Cc1ccc(Cc2nnc3n(-c4ccccc4)nc(C(=O)c4ccccc4)n3c2=O)cc1 | 25µM* | 3% | -4%
Cc1ccc(-c2cc(-c3ccccc3O)nc(N/N=C/c3cccnc3)n2)cc1 | 25µM* | 17% | 3%
O=C1CS(=O)(=O)C2(C(=O)N(Cc3ccccc3)c3ccccc32)N1c1ccc(F)c(Cl)c1 (configuration not stated) | 2µM* | nt | -2%
CCn1c2ccccc2c2cc(NC(=O)c3ccc(Br)o3)ccc21 | 107% | 16% | 13µM*
CC1=C2[C@H](/C=C(\C)C(=O)O)CC[C@@H](C)[C@H]2CC1 | 4% | nt | -5%
COC(=O)N1CCC2(CC1)CN(c1ccccc1)C2 | -2% | nt | 4%
CCCCc1c(O)c2ccccc2n(CCCC)c1=O | -2% | -40% | -4%
O=C(c1ccc(COc2ccc(F)cc2)o1)n1cccn1 | 13µM* | -33% | 16µM*
CCSc1nc2c(c(=O)[nH]1)C(c1cccnc1)C(C(=O)OC)=C(C)N2 (configuration not stated) | -6% | 4% | -2%
COc1ccc(C(=O)Nc2ccc(NC(=O)c3cccs3)cc2)cc1[N+](=O)[O-] | -16% | -2% | 3%
CNc1ccc(O)cc1 | -7% | nt | -5%
COc1ccc(-c2nn(-c3ccccc3)cc2/C=N/NC(N)=S)cc1OC | 0.63µM* | ? | 1.6µM*
COc1ccccc1-n1cc(-c2ccc(C)cc2)[nH]c1=S | nt | 0% | nt
Fc1ccc(Nc2ccnc(-c3ccc4c(c3)OCO4)n2)cc1 | 3% | nt | -10%
CC(C)C[C@@H](NC(=O)[C@@H](O)[C@H](N)Cc1ccccc1)C(=O)O | -13% | nt | 1%
COc1ccc(-c2noc(CNC(=O)c3ccc(OC)cc3OC)n2)cc1 | 5% | nt | -10%
COc1cc(OC)c(N(C)S(=O)(=O)c2cccc(C(=O)OCC(=O)c3c[nH]c4ccccc34)c2)cc1Cl | 10µM* | ? | -1%
CC(=O)c1ccc(NC(=O)c2sc(-n3nc(C)c(Cc4ccc5c(c4)OCO5)c3C)nc2C)cc1 | -9% | nt | -1%
Cc1nc2cnc(Oc3cccc(Cl)c3)nc2n(C[C@H]2CCCO2)c1=O | -4% | nt | -1%
COc1ccc(NC(=O)c2ccc3c(c2)N(Cc2cccc(Cl)c2)C(=O)c2ccccc2S3(=O)=O)cc1Cl | 3.2µM* | nt | 0%
CCOc1ccc(S(=O)(=O)c2c(C(=O)c3ccc(CC)cc3)cnc3ccc(C)cc23)cc1 | 20µM* | nt | -4%
SMILES | Cruzain inh noDet | NS1 function inh | Cruzain Triton
O=C(CSc1ccc(Cl)cc1)Nc1ccc(NC(=O)c2ccco2)cc1 | 10µM* | 29% | 4%
Cc1cccc(OCC(=O)NCC(=O)N/N=C/c2ccccc2)c1 | nt | 6% | nt
C[N+]1(C)C2CCC1CC(OC(=O)C(O)c1ccccc1)C2 (configuration not stated) | -7% | nt | 1%
Cc1nc(NC2CCCCC2)c2nc(-c3ccccc3)n(CCCN3CCCCC3C)c2n1 (configuration not stated) | 1% | nt | 4%
COc1cc2c(cc1OC)[C@H](C)N(CC1C(=O)O[C@@H]3C[C@@]4(C)CCC[C@H](C)[C@@]45OC5[C@H]13)CC2 (some centres not stated) | 13% | nt | 1%
O=C(O)[C@@H]1CCCN1Cc1c[nH]c2ccccc12 | 4% | -1% | 5%
COc1ccc(-n2c(=O)c3sc4ccccc4c3n(CC(=O)NC3CCCCC3)c2=O)cc1 | -1% | nt | -1%
COc1ccccc1CNc1ncnc2ccc(-c3ccc(C(=O)N(C)C)cc3)cc12 | 6% | nt | -2%
CCOc1ccc2[nH]c3c(NCCN(CC)CC)ncnc3c2c1 | nt | 0% | nt
c1csc(Cc2nn3c(-c4n[nH]c5c4CCC5)nnc3s2)c1 | ? | 15% | -4%
